Source: PubChem BioAssay (Broad Institute)
C diff growth: inhibitors of Clostridium difficile growth; AID 1259249; Clostridium difficile clinical isolate growth, OD600, 24 h; hits give low values; growth activity, negative = inhibition, % at 16 µg/mL (by protocol); 86,000 tested, 0.25% active;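 active means mean growth activity at or below -80% and every replicate also at or below -80%; inconclusive means mean at or below -80% but some replicate above -80%; inactive means mean growth activity above -80%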;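 further: 0% = DMSO wells and -100% = levofloxacin 16 µg/mL wells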
T cruzi growth-1: T. cruzi proliferation inhibition | T. cruzi beta-gal in NIH3T3, GalScreen luminescence, 90 h | inhibition, % at 8.34 µM | AID 624255 | 77,000 tested, 5.9% active;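 active means mean inhibition above about 93%, with at least 55% of replicates each passing it, limit read from the data, passing the limit was not always enough; inconclusive means only one of those two conditions holds; inactive means neither condition holds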
Pf Dd2 inh: P. falciparum Dd2 growth inhibition | 94,000 tested, 2.3% active | SYBR Green, 72 h; hits give low values | AID 1159554 | activity change, % at 10 µM; in the data active means activity change below about -80%; inconclusive means no clear call, values can overlap the other calls
T cruzi growth-2: Trypanosoma cruzi proliferation inhibition | 5,600 tested, 72% active | shares compounds with T cruzi growth-1 | inhibition, % at 8.35 µM | T. cruzi beta-gal in NIH3T3, GalScreen luminescence, 90 h;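 active means mean replicate inhibition above about 95% and at least 55% of replicates individually reaching it, limit read from the data; inconclusive means only one of the two criteria is met; inactive means neither criterion is met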
T cruzi growth-3: Trypanosoma cruzi proliferation inhibition | T. cruzi beta-gal in NIH3T3, GalScreen luminescence, 90 h | AID 651740 | shares compounds with T cruzi growth-1 | inhibition, % at 2.09 µM | 5,600 tested, 21% active;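 active means mean inhibition above about 95%, with at least 55% of replicates also reaching it, limit read from the data; inconclusive means meets just one of the two conditions; inactive means meets neither condition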;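 further: plate controls were neutral control median for no effect and positive control median for full effect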
3T3 cytotox: NIH/3T3 (mouse) viability loss. shares compounds with T cruzi growth-1. 5,600 tested, 14% active. NIH/3T3 viability, CellTiter-Glo ATP luminescence, 90 h. cytotoxicity (signal decrease), % at 8.35 µM;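 active means mean signal decrease across replicates above about 35% based on untreated-well scatter, with enough replicates individually passing, limit read from the data; inconclusive means no rule stated though some were filed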;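 further: 0% = median of neutral control wells and 100% = median of positive control wells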
3T3 cytotox 2: cytotoxicity in mouse NIH/3T3 fibroblasts | shares compounds with T cruzi growth-1 | NIH/3T3 viability, CellTiter-Glo ATP luminescence, 90 h | inhibition, % at 24.9 µM | 5,600 tested, 56% active;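 active means mean loss of cell viability signal at or above a set limit, and enough replicates individually reaching it; inconclusive means meets only the mean limit or only the replicate share; inactive means meets neither condition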;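 further: 0% = median of neutral control wells and 100% = median of positive control wells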
An asterisk follows results filed as active; u = inconclusive; x = no result shown. Compounds with a hit are over-represented: about 6.8% of the library has one in this group of screens.

SMILES	C diff growth	T cruzi growth-1	Pf Dd2 inh	T cruzi growth-2	T cruzi growth-3	3T3 cytotox	3T3 cytotox 2
Cc1ccccc1-c1ccccc1[C@H]1[C@@H](C#N)N(C(=O)c2ccc(F)cc2)[C@@H]1CO	0.0	x	-17.2	x	x	x	x
CCC(=O)N1CCCCN2[C@@H](CO)[C@H](c3ccc(C#CCOC)cc3)[C@@H]2C1	-1.1	82.4	2.1	x	x	x	x
C[C@@H]1CN([C@H](C)CO)C(=O)c2cccc(NS(=O)(=O)c3ccccc3)c2O[C@@H]1CN(C)Cc1ccc(-c2ccccc2)cc1	x	63.6	-4.1	x	x	x	x
COc1cccc(S(=O)(=O)N[C@@H]2C=C[C@@H](CC(=O)NC3CCC3)O[C@H]2CO)c1	-4.8	57.3	17.3	x	x	x	x
C[C@H](CO)N1C[C@H](C)[C@@H](CN(C)S(=O)(=O)c2cn(C)cn2)Oc2ccc(NS(C)(=O)=O)cc2CC1=O	-4.4	0.0	21.3	x	x	x	x
Cc1noc(C)c1S(=O)(=O)Nc1ccc2c(c1)CC(=O)N([C@H](C)CO)C[C@@H](C)[C@H](CN(C)C(=O)Nc1ccccc1)O2	7.9	-10.0	29.9	x	x	x	x
C[C@H](CO)N1C[C@H](C)[C@H](CN(C)C)OCCCC[C@H](C)Oc2ccc(NC(=O)Nc3ccc(C(F)(F)F)cc3)cc2C1=O	8.4	24.7	x	x	x	x	x
COCC#Cc1ccc2c(c1)O[C@H](CN(C)Cc1ccccn1)[C@@H](C)CN([C@@H](C)CO)S2(=O)=O	-1.8	57.4	-30.1	x	x	x	x
C[C@H](CO)N1C[C@H](C)[C@H](CN(C)Cc2ccc3c(c2)OCO3)Oc2ccc(NC(=O)Cc3cn(C)c4ccccc34)cc2CC1=O	-0.5	87.6	-16.5	x	x	x	x
C[C@H]1CCCCO[C@H](CN(C)C(=O)Nc2cccc3ccccc23)[C@@H](C)CN([C@@H](C)CO)C(=O)c2cc(NC(=O)Nc3ccccc3)ccc2O1	8.5	u	-9.0	105.6*	113.2*	0.9	-9.3
C[C@@H]1CN([C@@H](C)CO)C(=O)c2cc(NC(=O)CCN3CCOCC3)ccc2O[C@H]1CN(C)C(=O)Nc1ccc2c(c1)OCO2	x	-41.5	28.5	x	x	x	x
C[C@@H]1CN([C@@H](C)CO)C(=O)c2cc(NC(=O)Nc3ccc4c(c3)OCO4)ccc2O[C@H]1CN(C)Cc1ccc(-c2ccccc2)cc1	11.6	95.7*	-27.0	101.5*	91.4	32.5	81.9*
CN(C)c1ccc2c(c1)[C@H]1C[C@@H](CC(=O)NCc3ccccc3)O[C@@H](CO)[C@H]1O2	x	43.1	-7.9	x	x	x	x
C[C@@H]1CCCCO[C@H](CN(C)C(=O)Nc2ccc(C(F)(F)F)cc2)[C@H](C)CN([C@@H](C)CO)C(=O)c2cc(NS(=O)(=O)c3ccc(Cl)cc3)ccc2O1	7.8	94.3	-49.8	x	x	x	x
O=C(CC1CC1)N1[C@@H]2CN(S(=O)(=O)c3ccccc3)c3ccccc3[C@@H]2[C@@H]1CO	2.5	9.8	-14.5	x	x	x	x
COc1ccc(C#Cc2ccc([C@H]3[C@@H](CO)N4C(=O)CN(C(=O)Nc5ccccc5F)C[C@@H]34)cc2)cc1	3.0	x	-45.2	x	x	x	x
C[C@H]1CN([C@@H](C)CO)C(=O)Cc2cc(NC(=O)Cc3ccccc3)ccc2O[C@H]1CN(C)Cc1ccc(Cl)c(Cl)c1	86.3	u	-11.6	100.3*	59.1	21.3	105.1*
C[C@@H]1CN([C@H](C)CO)C(=O)c2c(c3ccccc3n2C)-c2ccccc2CO[C@H]1CN(C)S(=O)(=O)c1ccc(F)cc1	x	63.3	-39.7	x	x	x	x
Cc1ccccc1S(=O)(=O)N1CCCCN2[C@@H](CO)[C@@H](c3ccc(C#CCN(C)C)cc3)[C@@H]2C1	2.1	98.8*	-52.8	107.4*	88.6	u	102.9*
C[C@H](CO)N1C[C@H](C)[C@@H](CN(C)C(=O)CC2CC2)Oc2cc(C#CCC3CCCC3)ccc2S1(=O)=O	17.2	115.8*	-66.0	u	102.0*	30.9	103.8*
OC[C@H]1[C@H](c2ccc(C#Cc3ccccc3F)cc2)[C@H]2CN(CC3CCOCC3)CCCCN21	-1.7	66.4	-2.6	x	x	x	x
O=C(C1CCCC1)N1CCCCN2[C@H](CO)[C@H](c3ccc(C#CC4(O)CCCC4)cc3)[C@@H]2C1	-10.9	102.6*	6.2	98.5*	75.6	8.9	25.8
Cc1noc(C)c1S(=O)(=O)Nc1ccc2c(c1)C(=O)N([C@@H](C)CO)C[C@H](C)[C@H](CN(C)C(=O)NC1CCCCC1)OCCCC[C@H](C)O2	0.9	13.4	-43.8	x	x	x	x
C[C@H](CO)N1C[C@H](C)[C@H](CN(C)C)Oc2cc(-c3ccncc3)ccc2S1(=O)=O	-0.8	11.1	10.3	x	x	x	x
Cc1ccc(S(=O)(=O)Nc2ccc3c(c2)C(=O)N([C@H](C)CO)C[C@H](C)[C@@H](CN(C)C(=O)Nc2ccccc2)OCCCC[C@@H](C)O3)cc1	x	-97.8	-18.5	x	x	x	x
SMILES	C diff growth	T cruzi growth-1	Pf Dd2 inh	T cruzi growth-2	T cruzi growth-3	3T3 cytotox	3T3 cytotox 2
C[C@@H]1CCCCO[C@H](CN(C)C(=O)CCCN(C)C)[C@@H](C)CN([C@H](C)CO)C(=O)c2cc(NC(=O)C3CCCCC3)ccc2O1	0.9	21.2	37.2	x	x	x	x
N#Cc1ccc(-c2ccc3c(c2)[C@@H]2[C@@H](CCN2C(=O)Cc2ccccc2)[C@@H](CO)N3)cc1	-0.3	98.5*	-59.7	100.2*	100.4*	7.8	39.9*
O=C(Cc1ccccn1)N[C@H]1CC[C@H](CCNC(=O)c2cc(Cl)cc(Cl)c2)O[C@H]1CO	x	1.1	-3.3	x	x	x	x
COCC#Cc1cnc2c(c1)C(=O)N([C@H](C)CO)C[C@@H](C)[C@@H](CN(C)Cc1ccc(-c3ccccc3)cc1)O2	3.2	84.2	-37.8	x	x	x	x
C[C@@H]1CN([C@@H](C)CO)C(=O)c2cc(NS(=O)(=O)c3cccs3)ccc2O[C@H]1CN(C)Cc1ccc(C(=O)O)cc1	1.3	22.3	20.1	x	x	x	x
C[C@@H]1CN([C@@H](C)CO)S(=O)(=O)c2ccc(C#CC3CC3)cc2O[C@H]1CN(C)Cc1ccccc1F	15.5	101.3*	-37.9	95.2*	108.5*	59.6*	105.8*
O=C(C[C@@H]1C[C@@H]2c3cc(NC(=O)c4cccnc4)ccc3O[C@@H]2[C@H](CO)O1)NCc1ccccc1	x	-10.4	29.9	x	x	x	x
CC(C)C#Cc1ccc([C@H]2[C@@H](C#N)N(C(=O)C3CCC3)[C@H]2CO)cc1	0.7	97.8*	-60.5	100.3*	88.3	0.3	36.6*
C[C@@H]1CN([C@@H](C)CO)C(=O)c2cc(N(C)C)ccc2O[C@@H](C)CCCCO[C@H]1CN(C)Cc1ccccc1	2.2	99.3*	-17.3	100.5*	71.1	14.5	-0.1
C[C@@H]1CN([C@H](C)CO)S(=O)(=O)c2ccc(C#Cc3ccccc3)cc2O[C@@H]1CN(C)CC1CC1	3.9	94.0	-60.3	x	x	x	x
O=C(C[C@@H]1CC[C@H](NC(=O)c2ccc(F)cc2)[C@H](CO)O1)NCCc1ccncc1	-2.2	-28.4	7.7	x	x	x	x
